# Data reported in PubChem BioAssay.
# Active and inactive are the calls of the source.
# Tested on: XIP peptide (Xip251-270) binding
# Assay: XIP fragment 251-270 binding compounds – biochemical, small-molecule microarray, fluorescence 635/667 nm, 0.1 µg/mL protein, primary screen (AID 1182)
# Settings: fluorescent protein binding, 635 nm, higher = more signal, called active from +8 up or from −8 down
row,Compound,composite z-score
1,CC(C)[C@H]1NC(=O)[C@@]23C(=O)N[C@@H](Cc4ccccc4)C2[C@H](C)[C@@]2(C)O[C@H]2C3/C=C/C/C=C\CNC(=O)[C@H](C)NC1=O (some centres undefined),-0.311 (inactive)
2,COC(=O)[C@@]1(Cc2ccc(OC)cc2)[C@H]2c3cc(C(=O)N(C)C)n(CCc4ccc(OC)c(Br)c4)c3C[C@H]2CN1C(=O)c1ccccc1,0.717 (inactive)
3,O=C1O[C@@H](c2ccccc2)[C@@H](c2ccccc2)N2[C@@H](c3ccc(OCCO)cc3)[C@]3(C(=O)Nc4ccc(C#CCCO)cc43)[C@@H](C(=O)N3CCN(c4ncccn4)CC3)[C@H]12,0.42 (inactive)
4,O=C1O[C@H](c2ccccc2)[C@H](c2ccccc2)N2[C@H]1[C@@H](C(=O)Nc1nc3ccccc3s1)[C@]1(C(=O)Nc3ccc(C#CC4=CCCCC4)cc31)[C@H]2c1ccccc1OCCO,0.0485 (inactive)
5,[N-]=[N+]=Nc1ccccc1C[C@@]1(C(=O)N2CCOCC2)N=C(c2ccc(OCCCO)cc2)O[C@@H]1c1ccccc1N=[N+]=[N-],0.49 (inactive)
6,O=C1O[C@@H](c2ccccc2)[C@@H](c2ccccc2)N2[C@@H](c3ccc(O)cc3)[C@]3(C(=O)Nc4ccc(C#CC5(O)CCCCCC5)cc43)[C@@H](C(=O)Nc3nc4ccccc4s3)[C@H]12,1.8 (inactive)
7,COc1ccc([C@H]2C[C@H]3C(Br)=C[C@]2(OC)C(=O)[C@]32CO2)cc1,0.288 (inactive)
8,CO[C@H]1O[C@H](CO)[C@@H](OC(=O)Nc2ccc(Oc3ccccc3)cc2)[C@H](OC(=O)Nc2ccccc2-c2ccccc2)[C@H]1OC(=O)Nc1ccccc1-c1ccccc1,1.57 (inactive)
9,O=C1OCCC/C=C\[C@H]2OC34C=CCN(CCN5CCOCC5)C(=O)[C@H]3N(CCCCCO)C(=O)[C@@H]4C12 (some centres undefined),0.853 (inactive)
